# Assay results as given in PubChem BioAssay (NCATS).
# Results filed as inconclusive are left out. A call without a number means that no potency is given here. A number with no mark means an inactive call. Calls of active or inactive are those of the source. The call rests on the fitted dose curve.
# Test: Cytotoxicity counterscreen for inhibitors of SARS-CoV-2 cell entry (AID 1645845); further: nearly all actives have a fitted effect of over 50% in size
# Conditions: cell viability (SARS-CoV-2 entry assay cells); series mostly up to 57.1 µM
# How it was run: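 Counterscreen run in the same HEK293-ACE2 line as the pseudotyped-particle entry assay, without particles. Viability after 48 h at 37 C was read as ATP luminescence, scaled between cell-containing and cell-free wells.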
SMILES,Potency,outcome,"activity change, negative = cytotoxicity"
CC(=O)N(CC(O)CO)c1c(I)c(C(=O)NCC(O)CO)c(I)c(C(=O)NCC(O)CO)c1I (configuration not stated),inactive,–,–
Nc1ccc(S(=O)(=O)Nc2ccccn2)cc1,inactive,–,–
Cc1c(C(=O)O)c(O)cc2c1C(=O)c1c(O)c([C@@H]3O[C@H](CO)[C@@H](O)[C@H](O)[C@H]3O)c(O)c(O)c1C2=O,inactive,–,–
CC1(C)S[C@@H]2[C@H](NC(=O)C(c3ccccc3)S(=O)(=O)O)C(=O)N2[C@H]1C(=O)O (some centres not stated),inactive,–,–
Cc1cccn2c(=O)c(-c3nnn[nH]3)cnc12,inactive,–,–
CCCCCCCN(CC)CCCC(O)c1ccc(NS(C)(=O)=O)cc1 (configuration not stated),inactive,–,–
CC(=O)OCC(=O)[C@H]1CC[C@H]2[C@@H]3CCC4=CC(=O)CC[C@]4(C)[C@H]3CC[C@]12C,inactive,–,–
O=C1[O][Bi][O]c2ccccc21,–,inactive [at 0.702 µM],–
Cc1ccccc1N1CCN(CCc2nnc3n2CCCC3)CC1,inactive,–,–
COC(=O)[C@@H]1[C@H]2C[C@H]3c4[nH]c5ccccc5c4CCN3C[C@@H]2CC[C@@H]1O,inactive,–,–
NS(=O)(=O)c1cc2c(cc1C(F)(F)F)NC(Cc1ccccc1)NS2(=O)=O (configuration not stated),inactive,–,–
CCOCCn1c(C2CCN(CCc3ccc(C(C)(C)C(=O)O)cc3)CC2)nc2ccccc21,inactive,–,–
CCCCCC=CCC=CCCCCCCCC(=O)OCC,inactive,–,–
C[C@]12C=CC(=O)C=C1CC[C@@H]1[C@@H]2C(=O)C[C@@]2(C)[C@H]1CC[C@]2(O)C(=O)CO,inactive,–,–
COc1ccc(O)cc1,inactive,–,–
CCCCCCCCCCCCCCCCOP(=O)([O-])OCC[N+](C)(C)C,inactive,–,–
CCC[C@@]1(CCc2ccccc2)CC(O)=C([C@H](CC)c2cccc(NS(=O)(=O)c3ccc(C(F)(F)F)cn3)c2)C(=O)O1,inactive,–,–
CCOc1cc(OCC)c(C(=O)CCC(=O)O)cc1OCC,inactive,–,–
CCOC(=O)C1=C[C@@H](OC(CC)CC)[C@H](NC(C)=O)[C@@H](N)C1,inactive,–,–

SMILES,Potency,outcome,"activity change, negative = cytotoxicity"
CCOC(=O)NNc1ccc(N(CC)CC(C)O)nn1 (configuration not stated),inactive,–,–
Cc1cc(C)c(NC(=O)CN(CC(=O)O)CC(=O)O)c(C)c1Br,inactive,–,–
CCN1C(=O)NC(c2ccccc2)C1=O (configuration not stated),inactive,–,–
CN1[C@@H]2CC[C@H]1CC(OC(c1ccccc1)c1ccccc1)C2 (some centres not stated),inactive,–,–
Cc1cccc(C)c1OCC(=O)N[C@@H](Cc1ccccc1)[C@@H](O)C[C@H](Cc1ccccc1)NC(=O)[C@H](C(C)C)N1CCCNC1=O,inactive,–,–
C=C1[C@H](CO)[C@@H](O)C[C@@H]1n1cnc2c(=O)[nH]c(N)nc21,inactive,–,–
CC(C)(O/N=C(\C(=O)N[C@@H]1C(=O)N2C(C(=O)[O-])=C(C[n+]3ccccc3)CS[C@H]12)c1csc(N)n1)C(=O)O,inactive,–,–
CC(C)OC(=O)OCOP(=O)(CO[C@H](C)Cn1cnc2c(N)ncnc21)OCOC(=O)OC(C)C,inactive,–,–
CNCCC=C1c2ccccc2CCc2ccccc21,inactive,–,–
O=C(O)[C@H](O)c1ccccc1,inactive,–,–
C[C@]12CCC(=O)C=C1CC[C@@H]1[C@@H]2[C@@H](O)C[C@@]2(C)[C@H]1CC[C@]2(O)C(=O)COC(=O)CCC(=O)O,inactive,–,–
CCOC(=O)C1=C(COCCN)NC(C)=C(C(=O)OC)C1c1ccccc1Cl (configuration not stated),inactive,–,–
CN(C)CCc1c[nH]c2ccc(Cn3cncn3)cc12,inactive,–,–
NCCCNCCSP(=O)(O)O,–,–,-16.9% [at 11.3 µM]
c1ccc2sc(SN3CCOCC3)nc2c1,inactive,–,–
CCOc1cc(CC(=O)N[C@@H](CC(C)C)c2ccccc2N2CCCCC2)ccc1C(=O)O,inactive,–,–
O=C(O)c1ccccc1Nc1cccc(C(F)(F)F)c1,inactive,–,–
CCN(CC)C(C)CN1c2ccccc2Sc2ccccc21 (configuration not stated),inactive,–,–
